19 molecules from PubChem BioAssay AID624255 (Broad Institute, 2012) can be followed below.

Hit rate of the full screen: of about 77,000 compounds, about 4,600 (6%) were called active. Inconclusive results (about 1%) are left out. The sample holds actives, similar compounds and a random draw of the others, so the mix is not that of the screen. Unmarked numbers belong to inactive results.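 Rule for the calls: active = mean inhibition above about 93%, with at least 55% of replicates each passing it (limit read from the data, passing the limit was not always enough); inconclusive = only one of those two conditions holds; inactive = neither condition holds.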

One may read the inhibition as the drop in the measured response relative to a control, in per cent.

The assay is described as follows: growth inhibition of T. cruzi in host fibroblasts – cell-based, beta-gal Tulahuen parasites, NIH3T3 host, luminescence, primary screen (AID 624255). The settings on record: T. cruzi beta-gal in NIH3T3, GalScreen luminescence, 90 h; at 8.34 µM; active compounds read high.
In the case of `CN1C(=O)c2cc(NC(=O)NC3CCCC3)ccc2OC[C@@H]2O[C@@H](CC(=O)O)CC[C@H]21`, the inhibition was -32.1%.

For `C[C@@H](NC(=O)C[C@@H]1CC[C@@H]2[C@H](COC[C@@H](O)CN2C(=O)Nc2cccc(F)c2)O1)c1ccccc1`, the inhibition is 21.9%.

For `CC(=O)N(C)C[C@@H]1Oc2cc(-c3cccc(F)c3)ccc2S(=O)(=O)N([C@H](C)CO)C[C@H]1C`, the inhibition was 31.3%.

As to `COc1ccc(NC(=O)Nc2ccc3c(c2)C(=O)N([C@@H](C)CO)C[C@H](C)[C@H](CN(C)C(=O)Nc2ccccc2)OCCCC[C@@H](C)O3)cc1`, the inhibition is 54%.

Regarding `CCCC(=O)Nc1ccc2c(c1)OC[C@@H](C)N(CC1CCOCC1)C[C@H](C)[C@H](OC)CN(C)C2=O`, the inhibition was 7.69%.

Regarding `COCc1cn(CC[C@H]2CC[C@H](NC(=O)Nc3ccc4c(c3)OCO4)[C@@H](CO)O2)nn1`, the inhibition is -12.8%.

In the case of `C[C@@H]1CN([C@H](C)CO)S(=O)(=O)c2ccc(C#CC3CCCC3)cc2O[C@@H]1CN(C)Cc1cccnc1`, the inhibition is 118% (active).

On to `O=C(N[C@H]1CC[C@H](CCNS(=O)(=O)c2ccc(F)cc2)O[C@H]1CO)c1cccnc1`, for which the inhibition was 14.1%.

With `CC(C)NC(=O)N1CCCCN2[C@H](CO)[C@H](c3ccc(C#C[C@H](C)O)cc3)[C@H]2C1`, the inhibition was 90.4%.

Consider `Cc1ccc(S(=O)(=O)Nc2ccc3c(c2)C(=O)N(C)[C@@H]2CC[C@@H](CC(=O)O)O[C@H]2CO3)cc1`, for which the inhibition was 33.9%.

Turning to `O=C(C[C@@H]1CC[C@H]2[C@@H](COC[C@H](O)CN2C(=O)Nc2ccc(Cl)cc2)O1)NCC1CC1`, the inhibition was 9.76%.

As to `CCCC#Cc1ccc([C@@H]2[C@@H](C#N)N(C(=O)C3CCCC3)[C@@H]2CO)cc1`, the inhibition is 102% (active).

Regarding `C[C@@H]1CCCCO[C@H](CN(C)C(=O)Nc2cccc3ccccc23)[C@H](C)CN([C@H](C)CO)C(=O)c2cc(NS(=O)(=O)c3cccs3)ccc2O1`, the inhibition is 115% (active).

As for `COCC#Cc1ccc([C@@H]2[C@@H](CO)N3CCCCN(C(=O)NC4CCCC4)C[C@H]23)cc1`, the inhibition is 69.2%.

On to `C[C@H](CO)N1C[C@H](C)[C@H](CN(C)Cc2ccc(-c3ccccc3)cc2)Oc2ccc(NC(=O)Nc3ccc(F)cc3)cc2CC1=O`, for which the inhibition is 100% (active).

Take `C[C@@H]1CN([C@@H](C)CO)C(=O)c2cc(-c3cncnc3)cnc2O[C@H]1CN(C)C(=O)c1cccc(F)c1`: the inhibition was 0.0585%.

In the case of `O=C(Cc1ccccn1)NCC[C@H]1CC[C@H](NC(=O)Nc2ccc(F)cc2)[C@@H](CO)O1`, the inhibition was 10.8%.

Regarding `COc1cccc(S(=O)(=O)N[C@H]2CC[C@@H](CC(=O)NCc3ccc(F)cc3)O[C@@H]2CO)c1`, the inhibition was 47.6%.

Consider `C[C@H](CO)N1C[C@H](C)[C@H](CN(C)Cc2ccncc2)Oc2cc(-c3cncnc3)ccc2S1(=O)=O`, for which the inhibition is 16.7%.
